This is an account of results in PubChem BioAssay AID602449 (Sanford-Burnham Center for Chemical Genomics, 2012).

For orientation: inhibition means the drop in the measured response relative to a control, in per cent.

In all, about 360,000 compounds went through this assay and about 5,000 (1.4%) were called active.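 The calls were made as follows: active = inhibition of 50% or more, scaled per plate between neutral and stimulator controls; inactive = the rest.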 The full list was thinned out, with actives kept by preference.

A short description of this experiment: mitochondrial permeability transition pore inhibitors, primary screen, biochemical, isolated mouse mitochondria, absorbance (AID 602449).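 Also: 0% = DMSO wells given calcium and 100% = 1 mM EGTA wells.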 Particulars: Ca2+ swelling absorbance, 30 min, at 10 µM, hits give high values.
For `CCC(C)NC(=O)N[C@@H](CCSC)C(=O)O` (some centres undefined), the inhibition is -0.7% (inactive).
In the case of `S=C(NCc1cccs1)Nc1ccc(Cl)cc1` it was 23.7% (inactive).
Turning to `CC12CN3CCN(CC(C3)/C1=N\NC(=O)c1ccccc1N)C2`, the inhibition was 2.6% (inactive).
Consider `COc1cccc(C(NC(C)=O)c2nc(-c3cnc4ccccc4c3)cs2)c1` (centres undefined), for which the inhibition is 0.4% (inactive).
In the case of `CC(C)(C)NC(=O)NC(=O)COC(=O)Cc1c(F)cccc1Cl` it was 2% (inactive).
In the case of `Cc1ccccc1C(=O)NC(=S)Nc1ccc(N2CCN(C(=O)c3ccccc3)CC2)cc1` it was 57.1% (active); in that of `Fc1cccc(Cc2c(-c3cccc(Cl)c3)nc3ccc(Br)cn23)c1`, 2.5% (inactive).
To `Cc1c(NC(=O)CCCOc2ccccc2)cccc1[N+](=O)[O-]` belongs 0.1% (inactive); to `CS(=O)(=O)c1ccccc1C(=O)Nc1ccc2sccc2c1`, -0.4% (inactive); to `Fc1ccc(N2N=C(c3cccs3)CC2c2ccco2)c(F)c1` (centres undefined), 57.7% (active).
For the compound `CN1CCN(CCCCOc2cccc3ccccc23)CC1`, the inhibition is -0.6% (inactive).
In the case of `CSCCC(NC(=O)COc1ccccc1)C(=O)OCC(=O)c1cc2ccccc2o1` (centres undefined) it was 0% (inactive).
To `CCOC(=O)c1cc(=O)c2ccc(OCc3ccccc3)cc2o1` belongs 0.1% (inactive).
To `COC(=O)c1scc(C)c1NC(=O)CSc1ccc(Cl)cc1` belongs 3.3% (inactive); to `O=S(=O)(c1ccccc1)N1CCC(c2ccccc2)CC1`, 1.4% (inactive).
`COc1ccc(NC(=O)COC(=O)C2COc3ccccc3O2)cc1` (centres undefined): the inhibition was -0.6% (inactive).
For `CC1(C(=O)O)CCC(C(=O)Nc2ccc(Cl)c(Cl)c2)C1(C)C` (centres undefined), the inhibition was 3.1% (inactive).
In the case of `CCCc1nc2c(c(=O)c3ccccc3n2C)c(=O)n1C1CCCCCC1` it was 77.9% (active); in that of `N#C/C(=C(/O)Cc1cccc2ccccc12)c1nc2ccccc2s1`, 95.9% (active).
In the case of `O=[N+]([O-])c1ccc(NS(=O)(=O)c2ccccc2)c(Cl)c1` it was 86.7% (active).
In the case of `Cc1ccccc1N1CC(C(=O)Nc2nnc(SCCC3OCCO3)s2)CC1=O` (centres undefined) it was -2.6% (inactive).
As to `COCCn1c(CN(Cc2ccccc2)Cc2ccccc2)nc2c1c(=O)n(C)c(=O)n2C`, the inhibition was 0.9% (inactive).
To `Cc1nc(CNS(=O)(=O)c2ccc(Oc3ccccc3)cc2)cs1` belongs 88.7% (active); to `O=C(CN1CCN(C(=O)c2ccco2)CC1)Nc1ccc(Cl)c(C(F)(F)F)c1`, -0.1% (inactive); to `COC(=O)c1ccc(C(=O)NC2CC(C)(C)Cc3c2cnn3-c2ccc(F)cc2)nc1` (centres undefined), -1.7% (inactive).
To `COCc1nnc(NC(=O)CS(=O)(=O)Cc2ccccc2)s1` belongs 0.4% (inactive).
In the case of `O=C(Nc1cc(S(=O)(=O)N2CCCCC2)ccc1Cl)C1COc2ccccc2O1` (centres undefined) it was -0.4% (inactive); in that of `O=C(CSc1nc(-c2ccccc2)cs1)Nc1cccc([N+](=O)[O-])c1`, 93% (active); in that of `N=c1n(CCc2ccccc2)c2ccccc2n1Cc1ccccc1F`, 8.3% (inactive).
In the case of `Cc1ccc(-n2cc(CN(C)Cc3nccn3C)c(-c3cccc(C)c3)n2)cc1`, the inhibition was 0.5% (inactive).
For `Cc1ccc(C(=O)N/C(=C/c2cccnc2)C(=O)O)cc1`, the inhibition was 0.9% (inactive).
To `COc1ccc(S(=O)(=O)N2CCN(CC(=O)NCC3(N4CCOCC4)CCCCC3)CC2)cc1` belongs 0.2% (inactive).
In the case of `COc1ccc(NC(=O)CSc2ccc(-c3ccco3)nn2)c(OC)c1` it was 0.7% (inactive); in that of `CN(Cc1cnccn1)C(=O)c1cc(COc2cccc(C(F)(F)F)c2)on1`, 0% (inactive); in that of `O=S1(=O)CC(N2CCC(Cc3ccccc3)CC2)CN1Cc1ccccc1` (centres undefined), 0.9% (inactive).
To `O=S(=O)(N1CCCCC1)N1CCNCC1` belongs 1.7% (inactive).
For the compound `C=CCOc1ccccc1CNn1c(C)n[nH]c1=S`, the inhibition is -0.7% (inactive).
In the case of `CCOC(=O)c1ccc(NC(=O)CS(=O)(=O)c2cn(CC)c3ccccc23)cc1` it was 1% (inactive); in that of `COc1cc(OC)cc(/C(N)=N/O)c1`, 0.6% (inactive).
To `COCCNc1nc(NCc2ccc(NC(C)=O)cc2)c2sccc2n1` belongs -1.4% (inactive); to `O=C(Nc1ccccc1Cc1ccccc1)c1ccc2c(c1)SC1=NS(=O)(=O)CCN12`, 1.9% (inactive); to `COc1ccc(S(=O)(=O)NCC2CCCN(C(=O)c3occc3C)C2)cc1` (centres undefined), -0.5% (inactive).
To `c1ccc(CSCCc2ccncc2)cc1` belongs 4% (inactive).
On to `CCC(C)[C@H]1COCCS(=O)(=O)N1Cc1ccc(C)cc1` (some centres undefined), for which the inhibition was -0.2% (inactive).
Take `Cc1ccc(S(=O)(=O)CCC(=O)Nc2nnc(CC(C)C)s2)cc1`: the inhibition was 0.4% (inactive).
To `COc1cc(C(C(=O)NC2CCCC2)N(C(=O)c2ccco2)c2ccccc2C(C)=O)cc(OC)c1OC` (centres undefined) belongs -1.2% (inactive); to `O=C1CS(=O)CN1c1ccc(Oc2ccccc2)cc1` (centres undefined), 1.6% (inactive).
To `CCOC(=O)/C(N=Nc1cc(C(=O)O)cc(C(=O)O)c1)=C(\O)CCl` belongs -2.4% (inactive); to `CC1CCCCC12NC(=O)N(CC(=O)OCC(=O)NCc1ccc(F)cc1)C2=O` (centres undefined), -0.2% (inactive).
To `COc1ccc2sc(N(CCCN(C)C)C(=O)c3ccc(S(=O)(=O)N(C)C4CCCCC4)cc3)nc2c1` belongs 82.5% (active).
For `Cc1c(NC(=S)NCc2ccc(F)cc2)cccc1[N+](=O)[O-]`, the inhibition is 96.5% (active).
In the case of `CC1CCN(C(=O)c2ccccc2NC(=O)Cc2ccccc2)CC1` it was 2% (inactive); in that of `COc1cc(NS(=O)(=O)c2ccc(NC(C)=O)cc2)cc(OC)c1`, 54% (active); in that of `OC(C#CCN1CCOCC1)(c1ccccc1)C1CCCCC1` (centres undefined), -2.4% (inactive).
As to `Cc1onc(-c2ccccc2)c1C(=O)NNC(=S)NC(=O)c1ccc(F)cc1`, the inhibition is 90.1% (active).
With `Cc1nnc(NC(=O)Nc2ccc(Cl)c(Cl)c2)s1`, the inhibition is 88.5% (active).
Turning to `Cc1nc(SCC(=O)c2ccccc2)c([N+](=O)[O-])[nH]1`, the inhibition was 3.9% (inactive).
In the case of `CS(=O)(=O)N(CC(=O)Nc1ccc(Cl)c(Cl)c1)C1CCCCC1` it was 61.3% (active); in that of `O=C(CCn1nnc2ccccc2c1=O)N[C@@H](Cc1c[nH]c2ccccc12)C(=O)O`, 1.4% (inactive); in that of `Cc1cc(Cl)ccc1NC(=S)NCCCN1CCCC1=O`, 0.5% (inactive).
To `CSCCC(NC(=O)c1cc([N+](=O)[O-])cc([N+](=O)[O-])c1)c1nc2ccccc2[nH]1` (centres undefined) belongs 50.8% (active); to `C/C(=N\Nc1nc2ccccc2[nH]1)c1cccs1`, 1.1% (inactive).
To `CC[C@@H](C)[C@@H](C(=O)N1CCN(C(=O)OC(C)(C)C)CC1)n1cc(CCC(=O)O)nn1` belongs -0.6% (inactive).
As for `O=C(CSc1n[nH]c(-c2cccnc2)n1)Nc1ccc(Cl)cc1`, the inhibition was 1.2% (inactive).
To `COC(=O)[C@@]1(Cc2ccc(F)cc2)[C@H]2c3cc(C(=O)N(C)C)n(CCc4c[nH]c5ccc(OC)cc45)c3C[C@H]2CN1C(=O)c1ccccc1` belongs -3.6% (inactive).
To `CC(=O)N/N=C(\C)c1ccc(Br)cc1Br` belongs -4.6% (inactive); to `O=C(Nc1ccc(Cl)cc1)Nc1ccc(Oc2cccnc2)nc1`, 82.5% (active).
For the compound `CCc1ccc(C(=O)NNC(=O)C2CCN(c3ncnc4sc(C)c(C)c34)CC2)cc1`, the inhibition was -0.3% (inactive).
For `COC(=O)[C@@]12C[C@@H](CC(=O)NCCCCc3ccccc3)C(=O)N(Cc3ccccc3)C1=CCC(C)(C)C2`, the inhibition is -0.7% (inactive).
To `Cc1cc(C)c(C#N)c(SCC(=O)N(CC(C)C)C2CCS(=O)(=O)C2)n1` (centres undefined) belongs -1.7% (inactive); to `Cc1ccc(C)c(OCCC(=O)OCC(=O)N2CCN(c3ccccc3)CC2)c1`, -0.6% (inactive); to `COc1cc(CNCc2cccs2)cc(Br)c1OC`, -0.5% (inactive).
Consider `CC(=O)c1c(C)oc2ccc(NS(=O)(=O)c3ccc(C(=O)O)cc3)cc12`, for which the inhibition is 0.1% (inactive).
In the case of `CCc1nc2c(=O)[nH]cnc2o1` it was -1.8% (inactive).
In the case of `O=[N+]([O-])c1cc(Cl)cc(/C=N/NC(=S)Nc2cc(S(=O)(=O)N3CCOCC3)ccc2Cl)c1O` it was 76.5% (active); in that of `O=C(O)C(CCc1ccccn1)c1ccccc1` (centres undefined), 0.6% (inactive); in that of `CCN(c1ccccc1)S(=O)(=O)c1ccc(NC(=O)C(C)(C)C)cc1`, -1.2% (inactive).
`CC(C)CC(COCc1ccc(Cl)cc1)N1CCN(C(=O)c2ccc(C(F)(F)F)cc2)CCC1=O` (centres undefined): the inhibition was -1.6% (inactive).
For the compound `COc1ccc(/C=C2/S/C(=N/N=C3\CC4CCC3(C)C4(C)C)NC2=O)cc1` (centres undefined), the inhibition was -1.3% (inactive).
To `O=C(Cc1ccc(Cl)c(Cl)c1)Nc1ccc(SC(F)F)cc1` belongs 82% (active); to `COc1cccc(C(=O)Nc2nnc(S(=O)(=O)N3CCOCC3)s2)c1`, -1% (inactive); to `COc1ccc(S(=O)(=O)N(C)CC(=O)N2CCCC2)cc1`, -2.1% (inactive).
In the case of `COc1ccc(Cc2nnc(SCC(=O)Nc3ccc(C)c(C)c3)o2)cc1OC` it was 0% (inactive); in that of `COc1ccc(/C=C(/CC(=O)Nc2ccc(C)cc2)c2nc3ccccc3s2)cc1`, 52.2% (active); in that of `Fc1ccccc1CNC(=S)Nc1ccc(Cl)cc1`, 102% (active).
To `COC(=O)Cc1ccc(NC(=S)NCc2ccco2)cc1` belongs -0.8% (inactive); to `Cc1cc(C(=O)OCC(=O)Nc2nnc(C(C)C)s2)c2ccccc2n1`, 22.9% (inactive).
As for `COc1cccc(CNc2ncc(-c3ccccc3)n2C)c1`, the inhibition was 2% (inactive).
In the case of `CCC(C(=O)NC(C)(C)C)n1c(-c2ccccc2)nc2ccccc21` (centres undefined) it was 1.2% (inactive).
In the case of `COc1cccc(NC(=O)CSc2nnc(-c3cccnc3)o2)c1` it was -1.2% (inactive); in that of `CCOC(=O)Cc1csc(SCC(=O)NC(C)C23CC4CC(CC(C4)C2)C3)n1` (centres undefined), -0.5% (inactive); in that of `CN(NS(=O)(=O)c1cccs1)c1ncc(C(F)(F)F)cc1Cl`, 2.5% (inactive).
As for `CN/C(=C\[N+](=O)[O-])NCCSCc1csc(CN(C)C)n1`, the inhibition was -1.8% (inactive).
`CN(C)C(=O)c1cc(Br)ccc1Cl`: the inhibition was 1.1% (inactive).
